Data reported in PubChem BioAssay AID1159580 (chemical genetic matrix, 2015).
Values joined by “and” are separate entries in the source; they are usually repeats but may differ in a detail not shown here. Equal entries are not always repeated. Out of some 5,500 compounds screened, about 2,000 (36%) were called active. Roughly 18% stayed inconclusive and do not appear here. Cut-off read from the data, not from the text of the source: active = normalized growth mostly below about 0.91 (no sharp cut-off); inconclusive = no clear call, values can overlap the other calls; inactive = mostly above about 0.92. This is one part of the list.

Assay: chemical genetic growth profiling, strain panel (AID 1159580);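 note: tested at 20 µM; growth read once vehicle control cultures reached saturation at 30 °C; 1 = growth at the plate median or of vehicle wells; lower values mean less growth of the strain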
Settings: S. cerevisiae deletion strains, growth OD

Measured: normalized growth

C/C=C(\C)C(=O)O[C@H]1C[C@@H](OC(C)=O)[C@@]2(C(=O)OC)CO[C@@H]3C2[C@]12CO[C@](O)(C(=O)OC)[C@H]2[C@](C)(C12O[C@@]1(C)[C@H]1C[C@@H]2OC2OC=C[C@@]21O)[C@@H]3O (stereo partly specified)
inactive: locus YAL013W, strain DEP1, stronger effect = lower value 0.99 | locus YAL021C, strain ccr4, stronger effect = lower value 1 | locus YAL026C, strain drs2, stronger effect = lower value 0.982 | locus YAL030W, strain snc1, stronger effect = lower value 0.976 | locus YBL061C, strain skt5, stronger effect = lower value 0.978 | locus YBR009C, strain hhf1, stronger effect = lower value 0.977 | locus YBR021W, strain FUR4, stronger effect = lower value 0.997 | locus YBR023C, strain chs3, stronger effect = lower value 0.985 | locus YBR171W, strain sec66, stronger effect = lower value 0.98 | locus YBR229C, strain ROT2, stronger effect = lower value 0.99 | locus YBR231C, strain swc5, stronger effect = lower value 0.991 | locus YBR279W, strain paf1, stronger effect = lower value 0.992 | locus YCL011C, strain gbp2, stronger effect = lower value 0.978 | locus YCL016C, strain dcc1, stronger effect = lower value 0.964 | locus YCL029C, strain bik1, stronger effect = lower value 0.955 | locus YCL061C, strain MRC1, stronger effect = lower value 0.986 | locus YCL069W, strain vba3, stronger effect = lower value 0.974 | locus YCR088W, strain abp1, stronger effect = lower value 0.986 | locus YDL005C, strain med2, stronger effect = lower value 0.963 | locus YDL040C, strain nat1, stronger effect = lower value 0.973 | locus YDL074C, strain BRE1, stronger effect = lower value 0.964 | locus YDL101C, strain DUN1, stronger effect = lower value 0.977 | locus YDL134C, strain PPH21, stronger effect = lower value 0.99 | locus YDL185W, strain tfp1, stronger effect = lower value 0.978 | locus YDL192W, strain arf1, stronger effect = lower value 0.986 | locus YDR001C, strain nth1, stronger effect = lower value 0.97 | locus YDR069C, strain doa4, stronger effect = lower value 0.969 | locus YDR101C, strain arx1, stronger effect = lower value 0.975 | locus YDR137W, strain rgp1, stronger effect = lower value 0.984 | locus YDR150W, strain NUM1, stronger effect = lower value 1 | locus YDR159W, strain sac3, stronger effect = lower value 0.994 | locus YDR162C, strain NBP2, stronger effect = lower value 1 | locus YDR195W, strain ref2 0.938 | locus YDR297W, strain sur2, stronger effect = lower value 0.975 | locus YDR318W, strain mcm21, stronger effect = lower value 0.977 | locus YDR334W, strain swr1, stronger effect = lower value 0.973 | locus YDR335W, strain msn5, stronger effect = lower value 0.981 | locus YDR388W, stronger effect = lower value 0.985 | locus YDR392W, strain spt3, stronger effect = lower value 0.969 | locus YDR502C, strain sam2, stronger effect = lower value 0.992 | locus YEL003W, strain gim4, stronger effect = lower value 1 | locus YEL037C, strain rad23, stronger effect = lower value 0.977 | locus YEL061C, strain CIN8 (second series), stronger effect = lower value 0.973 | locus YEL061C, strain CIN8, stronger effect = lower value 0.995 | locus YER015W, strain faa2, stronger effect = lower value 0.987 | locus YER016W, strain bim1, stronger effect = lower value 0.977 | locus YER110C, stronger effect = lower value 0.971 | locus YER111C, strain swi4, stronger effect = lower value 0.983 | locus YER155C, strain BEM2 (second series), stronger effect = lower value 0.981 | locus YER155C, strain BEM2, stronger effect = lower value 0.997 | locus YER167W, strain BCK2, stronger effect = lower value 1 | locus YFR010W, strain ubp6, stronger effect = lower value 0.979 | locus YGL078C, strain dbp3, stronger effect = lower value 0.995 | locus YGL086W, strain mad1, stronger effect = lower value 1 | locus YGL167C, strain pmr1, stronger effect = lower value 0.97 | locus YGL173C, strain kem1, stronger effect = lower value 0.982 | locus YGL227W, strain vid30, stronger effect = lower value 0.99 | locus YGL240W, strain doc1, stronger effect = lower value 1 | locus YGL248W, strain PDE1, stronger effect = lower value 0.99 | locus YGL253W, strain hxk2, stronger effect = lower value 0.986 | locus YGR078C, strain PAC10, stronger effect = lower value 0.997 | locus YGR135W, strain pre9, stronger effect = lower value 0.971 | locus YGR229C, strain SMI1, stronger effect = lower value 1.01 | locus YGR252W, strain gcn5, stronger effect = lower value 1.03 | locus YHR013C, strain ard1, stronger effect = lower value 0.964 | locus YHR027C, strain rpn1, stronger effect = lower value 0.965 | locus YHR030C, strain SLT2, stronger effect = lower value 0.989 and 0.98 | locus YHR079C, strain IRE1 (second series), stronger effect = lower value 0.969 | locus YHR079C, strain IRE1, stronger effect = lower value 0.991 | locus YHR094C, strain hxt1, stronger effect = lower value 0.985 | locus YHR129C, strain ARP1, stronger effect = lower value 0.992 | locus YHR142W, strain chs7, stronger effect = lower value 0.974 | locus YHR200W, strain rpn10, stronger effect = lower value 0.987 | locus YIL066C, strain RNR3, stronger effect = lower value 0.99 | locus YIL073C, strain SPO22, stronger effect = lower value 0.994 | locus YIL125W, strain kgd1, stronger effect = lower value 0.995 | locus YIR030C, strain dcg1, stronger effect = lower value 0.997 | locus YJL092W, strain hpr5, stronger effect = lower value 0.981 | locus YJL095W, strain BCK1 (second series), stronger effect = lower value 0.983 | locus YJL095W, strain BCK1, stronger effect = lower value 0.98 and 0.993 | locus YJL115W, strain asf1, stronger effect = lower value 0.963 | locus YJL129C, strain trk1, stronger effect = lower value 0.978 | locus YJL134W, strain LCB3, stronger effect = lower value 0.991 | locus YJL154C, strain vps35, stronger effect = lower value 0.969 | locus YJL164C, strain tpk1, stronger effect = lower value 0.969 | locus YJL166W, strain qcr8, stronger effect = lower value 0.99 | locus YJL168C, strain set2, stronger effect = lower value 0.978 | locus YJL187C, strain SWE1 (second series), stronger effect = lower value 0.978 | locus YJL187C, strain SWE1, stronger effect = lower value 0.982 | locus YJR043C, strain POL32, stronger effect = lower value 0.996 | locus YJR066W, strain TOR1, stronger effect = lower value 0.933
